{"source": "PubChem BioAssay (Tox21)", "note": "Records with an inconclusive call do not appear. Values without a mark were called inactive. Calls come from the whole dose curve; as a rule, active = well fitted cell-killing curve with a large enough effect in the repeat runs; inconclusive = weak or mixed curves, or effect the other way; inactive = flat fitted curve, though single readings scatter. % is set by controls: 0 for no effect and ±100 for the full control effect.", "data": [{"assay": "qHTS assay to identify small molecule agonists of the androgen receptor (AR) signaling pathway in the presence of an antagonist - cell viability counter screen (AID 1259379); note: nearly all actives have a fitted effect of over 25% in size", "settings": "MDA-kb2 viability, CellTiter-Fluor, 16 h; series mostly up to 92.4 µM; activity change, negative = cytotoxicity: at the top concentration", "source_text": "National Center for Advancing Translational Sciences [NCATS]\nNIH Chemical Genomics Center [NCGC]\nU.S. Environmental Protection Agency [EPA]\nNational Institutes of Environmental Health Sciences [NIEHS]\nNational Toxicology Program [NTP]\nU.S. Food and Drug Administration [FDA]\nAndrogen receptor (AR) is an important member of nuclear receptor family. Its signaling plays a critical role in AR-dependent prostate cancer and other androgen related diseases. Considerable attention has been given in the past decades to develop methods to study and screen for the environmental chemicals that have the potential to interfere with metabolic homeostasis, reproduction, developmental and behavioral functions. Therefore AR binding assay for screening against androgen agonists and antagonists can be used to identify potential endocrine disruptors.\nMDA-kb2 cells (from ATCC, deposited by Wilson et al.) are human breast carcinoma cells that were stably transfected with a luciferase reporter gene under control of the MMTV promoter that contains response elements for both androgen receptor (AR) and glucocorticoid receptor (GR). This particular screening for measuring luciferase reporter gene activity using MDA-kb2 cells against Tox21 10K library compounds is a confirmation study on agonist mode screening in the presence of AR-antagonist compound (Nilutamide) at 3.0uM final concentration. The cytotoxicity of the compounds was tested in parallel by measuring the cell viability using CellTiter-Fluor assay system (Promega, Madison, WI) in the same wells.\nTox21 Assay Protocol Summary:\nMDA-kb2 cells (cells cultured without CO2) were dispensed at 3,000 cells/well in 4uL of culture medium into white wall/solid-bottom 1536-well plates (Corning Life Sciences, Corning, NY) using a Multidrop Combi (Thermo Fisher Scientific Inc., Waltham, MA) dispenser. The assay plates were incubated at 37C and 0% CO2 for 5hr. One uL of 3.0uM (final concentration) Nilutamide or assay buffer was added using two separate tips of Flying Reagent Dispenser (FRD, Aurora Discovery, San Diego, CA). Then 23nL of compounds dissolved in DMSO at 15 concentrations and positive controls were transferred to the assay plates using a Pintool station (Wako, San Diego, CA). The assay plates were incubated at 37C and 0% CO2 for 16 hr. After 15hr incubation at 37C, 1uL/well CellTiter-Fluor reagent (Promega Corporation) was added to each well of the assay plates using FRD. After 1hr incubation at 37C and 0% CO2, the fluorescence signal was measured using a ViewLux plate reader (PerkinElmer, Shelton, CT).", "values": [{"smiles": "FC(F)(F)/C(=N\\OCC1OCCO1)c1ccc(Cl)cc1", "activity change, negative = cytotoxicity": "-2.93%"}, {"smiles": "O=C(O)c1ccccc1C(=O)OCc1ccccc1", "activity change, negative = cytotoxicity": "-1.29%"}, {"smiles": "Nc1ccnc(=O)[nH]1", "activity change, negative = cytotoxicity": "2.24%"}, {"smiles": "CC(C)CCO", "activity change, negative = cytotoxicity": "0.996%"}, {"smiles": "C1=C\\CC/C=C\\CC/1", "activity change, negative = cytotoxicity": "-1.48%"}, {"smiles": "CCOC(=O)CCCCCCCCC(=O)OCC", "activity change, negative = cytotoxicity": "0.912%"}, {"smiles": "CCCCCCCCCCCCC", "activity change, negative = cytotoxicity": "-0.935%"}, {"smiles": "CC(=O)c1ccc(OCC(=O)N2CCCCC2)cc1", "activity change, negative = cytotoxicity": "-0.834% [at 42.5 µM]"}, {"smiles": "Oc1ccccc1Cc1ccccc1O", "activity change, negative = cytotoxicity": "2.22%"}, {"smiles": "Cc1cc(C)cc([N+](=O)[O-])c1", "activity change, negative = cytotoxicity": "1.51%"}, {"smiles": "NS(=O)(=O)c1cc2c(cc1Cl)NC(CC1CCCC1)NS2(=O)=O", "note": "(stereo not given)", "activity change, negative = cytotoxicity": "-0.264% [at 42.5 µM]"}, {"smiles": "CCCCCC1CCCC(=O)O1", "note": "(stereo not given)", "activity change, negative = cytotoxicity": "3.56%"}, {"smiles": "CCC1COC(=O)O1", "note": "(stereo not given)", "activity change, negative = cytotoxicity": "2.64%"}, {"smiles": "CCN(Cc1cccc(S(=O)(=O)O)c1)c1ccccc1", "activity change, negative = cytotoxicity": "-1.31%"}, {"smiles": "C=C[Si](C)(C)O[Si](C)(C)C=C", "activity change, negative = cytotoxicity": "4.79%"}, {"smiles": "CC(C)(C)NCCO", "activity change, negative = cytotoxicity": "-2.46%"}, {"smiles": "CCC(C)(C)C1CCC(=O)CC1", "activity change, negative = cytotoxicity": "0.901%"}, {"smiles": "O=C1NC2NC(=O)NC2N1", "note": "(stereo not given)", "activity change, negative = cytotoxicity": "-0.149%"}, {"smiles": "CO[Si](CCCS)(OC)OC", "activity change, negative = cytotoxicity": "-2.4%"}, {"smiles": "Nc1nc(=O)n([C@@H]2O[C@H](CO)[C@@H](O)[C@@H]2F)cc1I", "activity change, negative = cytotoxicity": "-0.704% [at 42.5 µM]"}, {"smiles": "C=CCOc1c(Br)cc(C(C)(C)c2cc(Br)c(OCC=C)c(Br)c2)cc1Br", "activity change, negative = cytotoxicity": "0.0201% [at 42.5 µM]"}, {"smiles": "Nc1ccc(/C=C/c2ccc(N)cc2S(=O)(=O)O)c(S(=O)(=O)O)c1", "activity change, negative = cytotoxicity": "1.1% [at 0.35 µM]"}, {"smiles": "Cc1cc(O)c2c(c1)C(=O)c1cccc(O)c1C2=O", "activity change, negative = cytotoxicity": "-3.93% [at 42.5 µM]"}, {"smiles": "c1ccc(CNc2ncnc3nc[nH]c23)cc1", "activity change, negative = cytotoxicity": "2.44%"}, {"smiles": "C=C(C)C(=O)OCCCCCCOC(=O)C(=C)C", "activity change, negative = cytotoxicity": "-0.696%"}, {"smiles": "CN=C(NC#N)NCCSCc1csc(N=C(N)N)n1", "activity change, negative = cytotoxicity": "-4.57% [at 42.5 µM]"}, {"smiles": "CN[C@@H]1[C@H](O)[C@H](NC)[C@H]2O[C@@]3(O)C(=O)C[C@@H](C)O[C@H]3O[C@@H]2[C@H]1O", "activity change, negative = cytotoxicity": "-0.745% [at 42.5 µM]"}, {"smiles": "O=C(O)c1ccccc1C(=O)Nc1ccc(S(=O)(=O)Nc2nccs2)cc1", "activity change, negative = cytotoxicity": "1.98% [at 42.5 µM]"}, {"smiles": "O=C1OC(=O)c2cc(Oc3ccc4c(c3)C(=O)OC4=O)ccc21", "activity change, negative = cytotoxicity": "5.9%"}, {"smiles": "Cc1c(C(C)C)c(=O)n(-c2ccccc2)n1C", "activity change, negative = cytotoxicity": "4.77% [at 42.5 µM]"}, {"smiles": "NC(Cc1c[nH]c2ccccc12)C(=O)O", "note": "(stereo not given)", "activity change, negative = cytotoxicity": "0.665% [at 42.5 µM]"}, {"smiles": "C1CCN2C[C@@H]3C[C@@H](CN4CCCC[C@@H]34)[C@H]2C1", "activity change, negative = cytotoxicity": "0.817% [at 42.5 µM]"}, {"smiles": "C/C=C(\\C)C(=O)OCC/C=C\\CC", "activity change, negative = cytotoxicity": "0.696%"}, {"smiles": "CCCCC[Si](OCC)(OCC)OCC", "activity change, negative = cytotoxicity": "6.7%"}, {"smiles": "NS(=O)(=O)c1ccc(Cl)c(S(N)(=O)=O)c1", "activity change, negative = cytotoxicity": "1.95% [at 42.5 µM]"}, {"smiles": "COCCOCCOCCOC", "activity change, negative = cytotoxicity": "0.254%"}, {"smiles": "Cc1cccc(C(=O)O)c1[N+](=O)[O-]", "activity change, negative = cytotoxicity": "0.978%"}, {"smiles": "C=C(C)C(=O)OC", "activity change, negative = cytotoxicity": "2.01%"}, {"smiles": "CC(=O)/C=C/c1ccco1", "activity change, negative = cytotoxicity": "0.936%"}, {"smiles": "CCN(CCC#N)c1ccccc1", "activity change, negative = cytotoxicity": "-2.8%"}]}]}
